Screening results deposited in PubChem by National Center for Advancing Translational Sciences (NCATS).
An excerpt weighted towards active compounds, which were near 5.3% of everything screened.
Tau fibril ThT: qHTS for Inhibitors of Tau Fibril Formation, Thioflavin T Binding; Microtubule-associated protein tau (Homo sapiens), P10636; Potency, µM (titrated, usually from 57.4 µM), for the others: at the highest dose activity, negative = inhibition, hits mostly inhibitors; recombinant tau K18 P301L, heparin-induced fibrillization, ThT fluorescence; actives 2.1% (n = 270,000); further: potency means the concentration at half of the fitted maximal effect; nearly all actives have a fitted effect of over 55% in size
Target sequence (P10636 561-689 P618L limits assumed): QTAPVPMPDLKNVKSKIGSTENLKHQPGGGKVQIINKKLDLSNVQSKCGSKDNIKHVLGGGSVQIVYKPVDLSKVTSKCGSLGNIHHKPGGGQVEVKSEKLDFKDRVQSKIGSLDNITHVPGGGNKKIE
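Using a mix of unlabeled (15 uM) and Alexa 594-labeled (0.24 uM) tau K18 P301L, heparin-triggered fibrillization over 6 hr at 37 C was scored by ThT fluorescence.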
Tau FP inhib: qHTS for Inhibitors of Tau Fibril Formation, Fluorescence Polarization | actives 0.39% (n = 280,000) | Potency, µM (top dose mostly 57.7 µM), without a hit: at the top dose activity, negative = inhibition, hits mostly inhibitors | AID 1468, 2008 | Microtubule-associated protein tau (Homo sapiens), P10636 | K18 P301L tau heparin fibrillization, Alexa594 FP, 6 h; further: potency means the concentration at half of the fitted maximal effect; nearly all actives have a fitted effect of over 55% in size
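Heparin (20 uM) drove fibril formation of recombinant tau K18 P301L, 15 uM unlabeled with 0.24 uM Alexa 594 label, for 6 hr at 37 C in 100 mM sodium acetate pH 7. Fluorescence polarization (555/632 nm) read 1 hr after 30 uM ThT.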
Sfp inh: qHTS Assay for Inhibitors of Bacillus subtilis Sfp phosphopantetheinyl transferase (PPTase); 4'-phosphopantetheinyl transferase ffp (Bacillus subtilis), Q9F4F7; Biochemical Sfp PPTase activity, qHTS; Potency, µM, inactives show largest response in the series, negative = inhibition, actives largely listed as inhibitors; actives 3.5% (n = 310,000);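 further: the enzyme is Sfp with the accession as filed and its product quenches rhodamine fluorescence; potency means the concentration at half of the fitted maximal effect; 0% = enzyme reaction without inhibitor and -100% = no enzyme wells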
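Fluorescence-quenching assay with 15 nM Sfp, 5 uM rhodamine-CoA and 12.5 uM BHQ-2-labelled ybbR peptide in pH 7.6 Hepes/MgCl2 buffer. Enzyme was pre-incubated with compound for 15 min at room temperature. Rate was taken from the 30-min fluorescence change (525/598 nm).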
Coupling enz: qHTS Assay for Inhibitors of Fructose-1,6-bisphosphate Aldolase from Giardia Lamblia: Coupling assay counterscreen; coupling enzyme system counterscreen, AmpLite Red fluorescence; actives 0.67% (n = 290,000); activity change, negative = inhibition, % at 58.2 µM, hits read low; in the data active means activity change below about -30%
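Fluorescence at 525 nm excitation and 598 nm emission measured inhibition of the coupled detection system without aldolase. Compounds (at 57.5 uM final) were preincubated 10 min at room temperature with coupling enzyme reagent before a 20 min substrate/AmpLite Red step.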
KDM4E inh: qHTS Assay for Inhibitors of Human Jumonji Domain Containing 2E (JMJD2E) | JMJD2E catalytic domain, FDH-coupled NADH fluorescence (FDH is formaldehyde dehydrogenase) | actives 1.6% (n = 230,000) | AID 2147, 2009 | Potency, µM (series often up to 57.1 µM), for inactives: at the top dose activity change, negative = inhibition, usual class: inhibitors; active means well fitted inhibition curve with a large enough effect, not every such curve was filed as active; inconclusive means small, poorly fitted or top-dose-only effect, or another doubt; inactive means no such curve, though single readings can be large or run the other way;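 further: potency means the concentration at half of the fitted maximal effect; 0% = wells with enzyme and -100% = buffer wells without enzyme; nearly all actives have a fitted effect of over 50% in size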
Target sequence (B2RXH2 1-337 limits assumed): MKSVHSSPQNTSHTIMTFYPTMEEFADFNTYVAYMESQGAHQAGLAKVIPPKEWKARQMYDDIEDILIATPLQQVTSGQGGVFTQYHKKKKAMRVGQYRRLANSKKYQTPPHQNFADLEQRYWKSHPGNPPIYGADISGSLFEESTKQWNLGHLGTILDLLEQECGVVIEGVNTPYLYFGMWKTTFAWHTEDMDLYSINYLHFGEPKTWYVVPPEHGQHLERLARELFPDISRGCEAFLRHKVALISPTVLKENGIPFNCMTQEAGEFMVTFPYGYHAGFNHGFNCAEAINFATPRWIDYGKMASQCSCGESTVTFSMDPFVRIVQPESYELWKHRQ
Tau fluor counter: Counterscreen qHTS for Inhibitors of Tau Fibril Formation, Fluorescence Polarization; tau K18 P301L Alexa594 fluorescence, heparin fibrillization; Potency, µM (series often up to 57.7 µM), without a hit: at the highest dose activity change, negative = decrease; actives 0.93% (n = 280,000); further: potency means the concentration at half of the fitted maximal effect; nearly all actives have a fitted effect of over 55% in size
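Human tau K18 P301L (15 uM unlabeled, 0.24 uM Alexa 594-labeled) in 100 mM sodium acetate pH 7 with 20 uM heparin, 6 hr at 37 C. ThT 30 uM added, 1 hr ambient; Alexa 594 FP and total fluorescence read at 555/632 nm.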
An asterisk follows results filed as active; ? = inconclusive; nt = no result given; [ ] = another dose, or the depositor's remark. Unless noted, the call rests on the fitted dose curve; in most records, active means well fitted curve in the direction sought with a large enough effect; inconclusive means small, poorly fitted or top-dose-only effect, or another doubt; inactive means no such curve, though single readings can be large; an effect the other way counts as inactive or inconclusive. Unless noted, on the % scale 0 is the no-effect control and ±100 the full control effect.

SMILES	Tau fibril ThT	Tau FP inhib	Sfp inh	Coupling enz	KDM4E inh	Tau fluor counter
O=CN/C=C/c1cc(O)ccc1O	25µM*	?	14µM*	-18	?	28µM*[quencher]
Nc1ncc(Br)cc1N=Cc1ccccc1	?	-4%	79µM*	-48*	-3%	-8%
O=c1[nH]nc(CNc2ccc(C(F)(F)F)cc2)c2ccccc12	?	1%	3%	1	-1%	-18%
CC(=O)NNC(=S)NC(=O)c1cccc([N+](=O)[O-])c1	-8%	2%	11µM*	1	-13%	4%
O=[N+]([O-])c1ccc(N/N=C/c2c[nH]c3ccccc23)cc1	3.2µM*	?	7%	-2	4%	7.9µM*[quencher]
COc1cc2c(cc1OC)C(COc1ccc3c(C)cc(=O)oc3c1)N(C(=O)c1cccc(C)c1)CC2 (stereo unspecified)	-3%	-4%	nt	nt	nt	2%
Cc1cc(C)c2nc(-c3ccccn3)cc(C(=O)Nc3ccc(S(=O)(=O)Nc4onc(C)c4C)cc3)c2c1	?	-5%	35µM*	1	-5%	-26%
COc1cccc(Nc2ncc3nc(CCc4ccccc4)c(=O)n(C)c3n2)c1	nt	nt	12%	5	nt	nt
Cc1c(NC(=O)c2c(N)sc3c2CCCC3)c(=O)n(-c2ccccc2)n1C	?	?	28µM*	-10	-26%	-10%
O=C(NCc1ccc(F)cc1)C(c1ccccc1)c1ccccc1	nt	nt	10%	5	nt	nt
Cc1ccsc1C1Nc2ccc3ncccc3c2C2=C1C(=O)CC(C)(C)C2 (stereo unspecified)	6%	-2%	9%	-31*	5%	6%
COc1ccccc1NC(=O)CN1C(=O)c2cccc3cccc1c23	-3%	-9%	nt	nt	nt	-12%
CCOc1cc(CNc2ccc(O)cc2)cc(Cl)c1OCc1ccccc1	?	-8%	nt	nt	nt	16µM*[quencher]
Cc1[nH]n(-c2ccccc2)c(=O)c1/C=C1\C=NN=C1c1ccccc1	?	-6%	-2%	-19	-28%	?
Oc1ccc(Nc2nc3ccccc3nc2Nc2ccc(O)cc2)cc1	16µM*	?	-29%	-12	-18%	7.1µM*[quencher]
O=C(COC(=O)c1ccc(S(=O)(=O)NCc2ccco2)cc1)NC1CCCCCC1	-10%	1%	56µM*	5	-2%	-14%
CCCc1nc2sc3ccccc3c(=O)c2c(=O)n1Cc1ccc(OC)cc1	?	-5%	?	5	8%	-2%
C[C@H](NC(=O)[C@@H](N)Cc1ccc(O)cc1)C(=O)NCC(=O)N[C@H]1CSSC[C@@H](C(=O)O)NC(=O)[C@H](CO)NC(=O)[C@H]([C@@H](C)O)NC(=O)[C@H](Cc2ccccc2)NC(=O)[C@H]([C@@H](C)O)NC(=O)[C@H](CCCCN)NC(=O)[C@H](Cc2c[nH]c3ccccc23)NC(=O)[C@H](Cc2ccccc2)NC(=O)[C@H](Cc2ccccc2)NC(=O)[C@H](CC(N)=O)NC(=O)[C@H](CCCCN)NC1=O	nt	nt	1%	1	nt	nt
CC(C)C[C@H](NC(=O)[C@H](CC(C)C)NC(=O)[C@H](CCC(N)=O)NC(=O)[C@H](CO)NC(=O)[C@@H]1CCCN1C(=O)[C@H](CO)NC(=O)[C@H](CO)NC(=O)[C@@H](NC(=O)[C@H](Cc1cnc[nH]1)NC(=O)[C@H](CCC(=O)O)NC(=O)[C@H](Cc1ccc(O)cc1)NC(=O)[C@H](CCCCN)NC(=O)[C@H](CCC(N)=O)NC(=O)[C@H](Cc1ccc(O)cc1)NC(=O)[C@H](CC(=O)O)NC(=O)[C@@H](NC(=O)[C@@H]1CCCN1C(=O)[C@H](CC(=O)O)NC(=O)[C@H](CC(N)=O)NC(=O)[C@H](CC(=O)O)NC(=O)CNC(=O)[C@H](CC(=O)O)NC(=O)[C@@H]1CCCN1C(=O)[C@H](CCC(N)=O)NC(=O)[C@H](Cc1ccc(O)cc1)NC(=O)[C@H](C)NC(=O)[C@H](Cc1c[nH]c2ccccc12)NC(=O)[C@H](Cc1ccccc1)NC(=O)[C@@H](NC(=O)[C@@H](N)CO)[C@@H](C)O)[C@@H](C)O)[C@@H](C)O)C(=O)N[C@@H](C)C(=O)N1CCC[C@H]1C(=O)NCC(=O)N[C@@H](CC(=O)O)C(=O)N[C@@H](Cc1ccc(O)cc1)C(=O)O	nt	nt	-6%	0	nt	nt
COc1ccc(OC)c(Nc2ccc(Nc3cc(OC)ccc3OC)nn2)c1	?	?	7%	-2	-4%	13µM*[quencher]
C(=C\c1ccccc1)/C=N/Nc1nc2ccccc2[nH]1	7.9µM*	11%	14µM*	1	-6%	?
Cc1ccc(/C=c2\sc3n(c2=O)CN(c2cccc(Br)c2)CN=3)o1	?	-3%	20µM*	-14	-21%	-9%
COC(=O)C1=C(C)N=C2SC(C#N)=C(N)N2C1c1cc(OC)c(OC)c(OC)c1 (stereo unspecified)	-17%	2%	3%	1	-24%	-9%
